Results reported in PubChem BioAssay AID2283109 (EPA ToxCast).
Activity calls are given as the source filed them. How the source made its calls: active means hit-call score of the fitted dose curve at least 0.9, where 1 is the maximum; inactive means score below 0.9.

The compounds below were run against human CYP3A5, CYP3A5 (gene 1577) (UniProt P20815) (assay: NVS_ADME_hCYP3A5: NovaScreen (NVS) CYP450-related Enzyme Activity (ADME) Assay for human CYP3A5).
Sequence of human CYP3A5, CYP3A5 (gene 1577) (P20815 whole entry, looked up): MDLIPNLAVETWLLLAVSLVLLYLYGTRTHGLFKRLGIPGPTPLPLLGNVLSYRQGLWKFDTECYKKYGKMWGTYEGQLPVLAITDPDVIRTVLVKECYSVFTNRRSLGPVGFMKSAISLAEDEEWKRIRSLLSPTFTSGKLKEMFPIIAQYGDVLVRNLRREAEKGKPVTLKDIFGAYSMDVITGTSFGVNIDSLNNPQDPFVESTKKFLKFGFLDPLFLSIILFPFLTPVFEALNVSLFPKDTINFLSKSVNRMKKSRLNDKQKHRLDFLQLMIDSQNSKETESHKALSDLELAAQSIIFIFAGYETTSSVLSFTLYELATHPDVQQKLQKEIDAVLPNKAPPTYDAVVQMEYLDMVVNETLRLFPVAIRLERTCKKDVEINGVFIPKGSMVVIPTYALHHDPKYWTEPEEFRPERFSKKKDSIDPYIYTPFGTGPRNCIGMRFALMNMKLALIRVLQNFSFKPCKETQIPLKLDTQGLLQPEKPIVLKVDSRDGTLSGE
Method: NVS_ADME_hCYP3A5 is a biochemical, single-readout assay that uses extracted gene-proteins in a cell-free assay. Measurements were taken 0.5 hour after chemical dosing in a 96-well plate.NVS_ADME_hCYP3A5 is one of one assay component(s) measured or calculated from the NVS_ADME_hCYP3A5 assay. It is designed to make measurements of enzyme activity, a form of enzyme reporter, as detected with fluorescence intensity signals by Fluorescence technology.Data from the assay component NVS_ADME_hCYP3A5 was analyzed into 1 assay endpoint. This assay endpoint, NVS_ADME_hCYP3A5, was analyzed in the positive analysis fitting direction relative to Acetonitrile as the negative control and baseline of activity. Using a type of enzyme reporter, loss-of-signal activity can be used to understand changes in the enzymatic activity as they relate to the gene CYP3A5. Furthermore, this assay endpoint can be referred to as a primary readout, because this assay has produced multiple assay endpoints where this one serves a enzymatic activity function. To generalize the intended target to other relatable targets, this assay endpoint is annotated to the cyp intended target family, where the subfamily is xenobiotic metabolism.
Binding assays used specific radioligands (tritiated, iodinated) with non-radioactive competitive displacement ligands in agonist or antagonist protocols (as indicated) and various reference compounds and inhibitors to titrate specific binding to receptors and transporters. Most enzyme assays (CYPs, kinases, phosphatases, proteases, HDACs) used recombinant protein and specific substrates (fluorescence mostly, some colorimetric and radioactive) and inhibitors, followed by a biochemical separation of substrate and product. All assays for the biochemical HTS were initially run in duplicate at a single concentration (10 uM for CYP450 assays and 25 uM for all others). […]
In the case of `COC(=O)Nc1cccc(OC(=O)Nc2cccc(C)c2)c1`, the outcome is reported as “inactive”. For `COP(=S)(OC)Oc1ccc(Sc2ccc(OP(=S)(OC)OC)cc2)cc1`, the AC50 was 13.5 µM (active). With `Clc1ccc(C2(Cn3cncn3)CC(Br)CO2)c(Cl)c1` (stereo not drawn) the AC50 was 0.557 µM (active).
